Here are results for 37 molecules from article PMC5540273 (PLoS ONE, 2017).
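Also: KINOMEscan kinase panel screen.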

For one assay, the system named is PAK7. The settings on record: concentration: 1 μM, replicates: in singlicate; n = 1.
As for `O=C(Nc1cccc(-c2nn3ccccc3c2-c2ccnc(Nc3cccc(C(F)(F)F)c3)n2)c1)c1c(F)cccc1F` [GSK292658], the “%Inh” value came to 0%. For the molecule `O=C(NC1CCN(c2ccnc(Nc3ccc(F)cc3)n2)C1)c1cc2ccccc2s1` (stereo not drawn) [GSK1379716], the “%Inh” value came out at 4%. On the same count and under the same terms, the value for `COc1cc(Nc2nccc(-c3c(-c4cccc(NC(=O)c5c(F)cccc5F)c4)nn4ncccc34)n2)cc(OC)c1OC` [GSK327238] was 41%. Regarding `COc1cccc(-c2ccc3c(NC(=O)C4CC4)n[nH]c3n2)c1` [SB-710903], the “%Inh” value amounted to 8%.

As for `Cn1cc(-c2ccc3c(c2)CCN3C(=O)Cc2cccc(Cl)c2)c2c(N)ncnc21` [GSK2606590], the “%Inh” value stood at 9%.

Another assay deals with T1, PCTK1.
T1 construct: gene CDK16
The settings on record: concentration: 1 μM, replicates: in singlicate; n = 1.
With `FC(F)(F)c1ccc(/C=C/c2cncnc2Nc2ccc3[nH]c(Cc4ccccc4)nc3c2)cc1` [GW709199], the “%Inh” value amounted to 0%. `COc1ccc(Nc2nccc(NCCNC(=O)c3cc4ccccc4s3)n2)cc1` [GSK1379896]: the “%Inh” value is listed as 1%. On the same count and under the same terms, then `Cl.Cl.NCC(NCc1ccc(-c2ccnc3[nH]ccc23)s1)c1ccccc1` (stereo not drawn) [GSK1321565], with 0%; and `O=C(Nc1cccc(-c2nn3ncccc3c2-c2ccnc(Nc3ccccc3)n2)c1)c1c(F)cccc1F` [GSK198271], with 10%; and `Cn1cc(-c2ccc3c(c2)CCN3C(=O)Cc2cccc(F)c2)c2c(N)ncnc21` [GSK2603358], with 4%. Still for that read-out and setting: the value for `Nc1ncc(-c2cccnc2)c2scc(-c3ccc4c(c3)CCN4C(=O)Cc3ccccc3)c12` [GSK683281] was 1%.

`COC(=O)Nc1nc2cc(Oc3ccc(NC(=O)Nc4cc(C(F)(F)F)ccc4F)cn3)ccc2[nH]1.Cl.Cl` [GW681170]: the “%Inh” value amounted to 0%.

With `CCn1c(-c2nonc2N)nc2c(C#CC(C)(C)O)nc(OC[C@H](N)c3ccccc3)cc21` [GSK943949], the “%Inh” value turned out to be 0%. The same measure, in the same setting: the value for `COc1ccc(Nc2nccc(N3CCC(NC(=O)Nc4cccc(OC)c4)C3)n2)cc1` (stereo not drawn) [GSK1379742] was 4%.

In the case of `O=C(Nc1cccc(Oc2ccc3nc(NC(=O)C4CC4)cn3n2)c1)c1ccccc1C(F)(F)F`, the “%Inh” value was 0%. Turning to `Fc1ccc(-c2ncn(C3CCNCC3)c2-c2ccnc(Oc3ccc(-c4ccccc4)cc3)n2)cc1` [SB-245391], the “%Inh” value is listed as 16%. With `CC(=O)Nc1nc2cnc(Nc3cc(NC(=O)c4cccc(C5(C#N)CC5)c4Cl)ccc3C)nc2s1`, the “%Inh” value is reported as 6%. On the same count and under the same terms, then `Clc1ccc(-c2nn3ncccc3c2-c2ccnc(Nc3ccc4c(c3)OCCO4)n2)cc1` [GW829116], with 0%. As to `O=C(Nc1ccccc1F)NC1CCN(c2ccnc(Nc3ccc(F)cc3)n2)CC1` [GSK1379800], the “%Inh” value is given as 0%. The same measure, in the same setting: the value for `c1ccc(-c2cnc3nccnn23)cc1` [AH20685] was 7%; that for `COc1cc2c(cc1OCCN1CCNCC1)ncc1c3ccc(C#N)cc3[nH]c21` was 16%. Regarding `COc1cccc(C2=C(Nc3ccc(Cl)c(C(=O)O)c3)C(=O)NC2=O)c1` [SB-390769], the “%Inh” value is on record as 0%. On the same count and under the same terms, then `O=C(O)C(F)(F)F.O=C(O)C(F)(F)F.O=c1[nH]ccc2nc(N[C@@H]3CCCNC3)nc(Nc3ccc(S(=O)(=O)N4CCOCC4)cc3)c12` [GSK2177277], with 99.9%; and `COc1cccc(NC(=O)NC2CCN(c3ccnc(Nc4cc(OC)c(OC)c(OC)c4)n3)C2)c1` (stereo not drawn) [GSK1379763], with 6%. On the same count and under the same terms, then `O=c1[nH]cc(-c2ccc(N3CCOCC3)cc2)c2sc(-c3cn[nH]c3)cc12` [GSK2276055], with 4%; and `Nc1ncc(-c2ccc3nccc(-c4ccncc4)c3c2)cc1S(=O)(=O)N1CCOCC1` [GSK1627798], with 3%. The same measure, in the same setting: the value for `Cl.c1ccc(-c2ccc3c(Nc4ccc5[nH]ncc5c4)ccnc3c2)nc1` [GW440137] was 2%; that for `Cc1ccc(C)c(NC(=O)NC2CCN(c3ccnc(Nc4ccc(F)cc4)n3)C2)c1` (stereo not drawn) [GSK1379720] was 0%; that for `Cl.Cl.NCC(NC(=O)c1cc(-c2ccccc2)c(-c2ccnc3[nH]ccc23)s1)c1ccccc1` (stereo not drawn) [GSK1321561] was 7%. On to `Cc1occc1-c1ncc(OC[C@@H](N)Cc2c[nH]c3ccccc23)cc1-c1ccc2[nH]nc(C)c2c1.O=C(O)C(F)(F)F` [GSK682037], for which the “%Inh” value is recorded as 0%. With `CN(c1ccc(NC(=O)Nc2cc(C(F)(F)F)ccc2F)cc1)c1ccnc(Nc2ccc(S(N)(=O)=O)cc2)n1` [GW809893], the “%Inh” value was 69%. The same measure, in the same setting: then `CC(C)c1nc(-c2cccc(NS(=O)(=O)c3c(F)cccc3F)c2F)c(-c2ccnc(Nc3ccc(N4CCOCC4)nc3)n2)s1` [GSK2008607], with 99.5%. On the same count and under the same terms, then `Cc1cccc(Nc2nc(N[C@H]3CCNC3)ncc2C(N)=O)c1.Cl` [GSK2197149], with 14%. Regarding `COc1cccc(C(=O)Nc2cccc(Oc3ccc4nc(NC(=O)C5CC5)cn4n3)c2)c1`, the “%Inh” value amounted to 0%. The same measure, in the same setting: the value for `Cl.c1ccc(-c2ccc3c(Nc4ccc5[nH]ccc5c4)ccnc3c2)nc1` [GW440138] was 0%; that for `CC(=O)N1CCN(c2ccc(Nc3nccc(-c4sc(C(C)C)nc4-c4cccc(NS(=O)(=O)c5cccc(Cl)c5)c4)n3)cn2)CC1` [GSK1660437] was 98.6%. On to `CCn1c(-c2nonc2N)nc2c(C#CC(C)(C)O)ncc(OCCCCN)c21.O=C(O)C(F)(F)F.O=C(O)C(F)(F)F` [GSK507274], for which the “%Inh” value amounted to 8%. On to `O=C(Nc1cccc(-c2nn3ccccc3c2-c2ccnc(Nc3cccc(C(F)(F)F)c3)n2)c1)c1c(F)cccc1F` [GSK292658], for which the “%Inh” value is 2%. Same read-out and setting: the value for `O=C(NC1CCN(c2ccnc(Nc3ccc(F)cc3)n2)C1)c1cc2ccccc2s1` (stereo not drawn) [GSK1379716] was 0%. The same measure, in the same setting: then `COc1cc(Nc2nccc(-c3c(-c4cccc(NC(=O)c5c(F)cccc5F)c4)nn4ncccc34)n2)cc(OC)c1OC` [GSK327238], with 11%. `COc1cccc(-c2ccc3c(NC(=O)C4CC4)n[nH]c3n2)c1` [SB-710903]: the “%Inh” value is reported as 10%.

For `Cn1cc(-c2ccc3c(c2)CCN3C(=O)Cc2cccc(Cl)c2)c2c(N)ncnc21` [GSK2606590], the “%Inh” value is 0%.
